In test [1] the test system is HCC1937. As to the kind of experiment: relative cell viability, compound + RSL3, vs DMSO (fraction of DMSO control); higher = less growth inhibition. As to conditions: 72 h.
For test [2], the system named is MDA-MB-231. The test is described as above. Particulars: 72 h.

Structures can show the parent of a compound that is named as a salt.
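Also: breast cancer cell viability read out with the CCK-8 kit after co-treatment of each compound with the ferroptosis inducer RSL3.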

For the compound `CN(CCOc1ccc(CC2SC(=O)NC2=O)cc1)c1ccccn1` (configuration not stated) [Rosiglitazone] + COC(=O)c1ccc([C@H]2c3[nH]c4ccccc4c3C[C@H](C(=O)OC)N2C(=O)CCl)cc1 [RSL3], the relative cell viability came out at 1.26 in test [1] and 0.646 in test [2].

As for `CC(C)C1=CC2=CC[C@@H]3[C@](C)(CCC[C@@]3(C)C(=O)O)[C@H]2CC1` [Abietic Acid] + COC(=O)c1ccc([C@H]2c3[nH]c4ccccc4c3C[C@H](C(=O)OC)N2C(=O)CCl)cc1 [RSL3], the relative cell viability in test [1] amounted to 0.586; in test [2] it was 0.699.

Consider `O=C(CCCCc1ccc2c(c1)OCO2)N1CCCCC1` + COC(=O)c1ccc([C@H]2c3[nH]c4ccccc4c3C[C@H](C(=O)OC)N2C(=O)CCl)cc1 [RSL3], for which the relative cell viability in test [1] was 0.262; in test [2], 0.562.

On to `CC(c1cc2ccccc2s1)N(O)C(N)=O` (configuration not stated) [Zileuton] + COC(=O)c1ccc([C@H]2c3[nH]c4ccccc4c3C[C@H](C(=O)OC)N2C(=O)CCl)cc1 [RSL3], for which the values for the relative cell viability in test [1] and in test [2] were 0.895 and 0.633, respectively.

`O=S(=O)(O)c1ccc2cc(N=Nc3cc(S(=O)(=O)O)c4cccnc4c3O)ccc2c1` + COC(=O)c1ccc([C@H]2c3[nH]c4ccccc4c3C[C@H](C(=O)OC)N2C(=O)CCl)cc1 [RSL3]: the relative cell viability in test [1] is 0.511; in test [2], 0.744.

On to `CCN(CC)Cc1ccc(C(=O)N(CCc2ccccc2OC)[C@@H]2CCNC2)cc1` + COC(=O)c1ccc([C@H]2c3[nH]c4ccccc4c3C[C@H](C(=O)OC)N2C(=O)CCl)cc1 [RSL3], for which the results for the relative cell viability in test [1] and in test [2] were 0.666 and 0.784, respectively.

With `O=C(Nc1ccc(C(O)(C(F)(F)F)C(F)(F)F)cc1)c1ccc(C(F)(F)F)cc1` + COC(=O)c1ccc([C@H]2c3[nH]c4ccccc4c3C[C@H](C(=O)OC)N2C(=O)CCl)cc1 [RSL3], the relative cell viability was 0.264 in test [1] and 0.255 in test [2].

Turning to `COc1c(/C=C/C(=O)c2ccc(O)cc2)ccc(O)c1CC=C(C)C` + COC(=O)c1ccc([C@H]2c3[nH]c4ccccc4c3C[C@H](C(=O)OC)N2C(=O)CCl)cc1 [RSL3], the relative cell viability in test [1] was determined as 0.579; in test [2], 0.585.

Turning to `CC(C)(C)NC(=O)[C@H]1CC[C@H]2[C@@H]3CC[C@H]4NC(=O)C=C[C@]4(C)[C@H]3CC[C@]12C` [Finasteride] + COC(=O)c1ccc([C@H]2c3[nH]c4ccccc4c3C[C@H](C(=O)OC)N2C(=O)CCl)cc1 [RSL3], the relative cell viability in test [1] amounted to 0.885; in test [2] it was 0.645.

As for `CCCc1cc(-c2nc(-c3ccc(C)cc3)cs2)ccn1` [Fatostatin] + COC(=O)c1ccc([C@H]2c3[nH]c4ccccc4c3C[C@H](C(=O)OC)N2C(=O)CCl)cc1 [RSL3], the relative cell viability came to 0.269 in test [1] and 0.715 in test [2].

In the case of `O=C(c1ccc(-c2nc3ccc(F)cc3o2)cc1)N1CCN(C(=O)C2(O)CC2)CC1` + COC(=O)c1ccc([C@H]2c3[nH]c4ccccc4c3C[C@H](C(=O)OC)N2C(=O)CCl)cc1 [RSL3], the values for the relative cell viability in test [1] and in test [2] were 0.398 and 0.683, respectively.

For the compound `CCc1c(-c2ccccc2)c(-c2ccccc2)nn1-c1ccccc1-c1cccc(OCC(=O)O)c1` + COC(=O)c1ccc([C@H]2c3[nH]c4ccccc4c3C[C@H](C(=O)OC)N2C(=O)CCl)cc1 [RSL3], the relative cell viability turned out to be 0.503 in test [1] and 0.741 in test [2].

On to `O=C(CC(C(=O)O)c1c[nH]c2ccccc12)c1ccc(F)cc1F` (configuration not stated) [Mitochonic acid 5] + COC(=O)c1ccc([C@H]2c3[nH]c4ccccc4c3C[C@H](C(=O)OC)N2C(=O)CCl)cc1 [RSL3], for which the relative cell viability in test [1] came to 0.636; in test [2] it was 0.769.

With `Nc1ncnc2c1ncn2C1OC(COP(=O)(O)O)C(O)C1O` (configuration not stated) [Adenosine 5'-monophosphate monohydrate] + COC(=O)c1ccc([C@H]2c3[nH]c4ccccc4c3C[C@H](C(=O)OC)N2C(=O)CCl)cc1 [RSL3], the relative cell viability stood at 0.932 in test [1] and 0.622 in test [2].

Take `C[C@@H]1OCC2(CCN(c3cnc(Sc4ccnc(N)c4Cl)c(N)n3)CC2)[C@@H]1N` + COC(=O)c1ccc([C@H]2c3[nH]c4ccccc4c3C[C@H](C(=O)OC)N2C(=O)CCl)cc1 [RSL3]: the relative cell viability in test [1] was 0.378; in test [2], 0.71.

`N#Cc1ccc(Oc2cccc(NC(=O)Nc3ccc(Cl)c(C(F)(F)F)c3)c2)cc1` + COC(=O)c1ccc([C@H]2c3[nH]c4ccccc4c3C[C@H](C(=O)OC)N2C(=O)CCl)cc1 [RSL3]: the relative cell viability in test [1] came out at 0.0959; in test [2], 0.216.

Regarding `CCCCCCCCCCOc1ccc(C(=O)Nc2cc(C(=O)NCCCC)ccc2SC)cc1` + COC(=O)c1ccc([C@H]2c3[nH]c4ccccc4c3C[C@H](C(=O)OC)N2C(=O)CCl)cc1 [RSL3], the relative cell viability in test [1] is 0.408; in test [2], 0.421.

As to `O=C(O)c1ccnc(N2CC(O)(c3ccc(OCc4c(-c5c(Cl)cccc5Cl)noc4C4CC4)cc3Cl)C2)c1` [Cilofexor] + COC(=O)c1ccc([C@H]2c3[nH]c4ccccc4c3C[C@H](C(=O)OC)N2C(=O)CCl)cc1 [RSL3], the relative cell viability was 0.368 in test [1] and 0.568 in test [2].

With `NC(=O)c1cccc(-c2cccc(OC(=O)NC3CCCCC3)c2)c1` + COC(=O)c1ccc([C@H]2c3[nH]c4ccccc4c3C[C@H](C(=O)OC)N2C(=O)CCl)cc1 [RSL3], the relative cell viability in test [1] was 0.407; in test [2], 0.707.

Regarding `COc1ccc2[nH]cc(CCNC(C)=O)c2c1` [Melatonine] + COC(=O)c1ccc([C@H]2c3[nH]c4ccccc4c3C[C@H](C(=O)OC)N2C(=O)CCl)cc1 [RSL3], the relative cell viability in test [1] was found to be 0.613; in test [2], 0.465.

Take `COC(=O)CN(c1ccc(CN(c2ccc(OCc3ccc(C)cc3)c(C(=O)OC)c2)S(=O)(=O)Cc2ccccc2)cc1)S(C)(=O)=O` + COC(=O)c1ccc([C@H]2c3[nH]c4ccccc4c3C[C@H](C(=O)OC)N2C(=O)CCl)cc1 [RSL3]: the figures for the relative cell viability in test [1] and in test [2] were 0.538 and 0.626, respectively.

Regarding `COc1cc(F)c(C(C)C)cc1-c1ccc(C(F)(F)F)cc1CN1C(=O)O[C@H](c2cc(C(F)(F)F)cc(C(F)(F)F)c2)[C@@H]1C` [Anacetrapib] + COC(=O)c1ccc([C@H]2c3[nH]c4ccccc4c3C[C@H](C(=O)OC)N2C(=O)CCl)cc1 [RSL3], the results for the relative cell viability in test [1] and in test [2] were 0.622 and 0.497, respectively.

Regarding `O=C(O)c1cc(F)c2nc(N3[C@@H]4CC[C@H]3C[C@@H](OCc3c(-c5ccccc5OC(F)(F)F)noc3C3CC3)C4)sc2c1` [Tropifexor] + COC(=O)c1ccc([C@H]2c3[nH]c4ccccc4c3C[C@H](C(=O)OC)N2C(=O)CCl)cc1 [RSL3], the relative cell viability in test [1] was found to be 0.603; in test [2], 0.63.

Turning to `CN(C)C(=O)Nc1cccc(-c2ccc(N(C)C)cc2)c1` [Atglistatin] + COC(=O)c1ccc([C@H]2c3[nH]c4ccccc4c3C[C@H](C(=O)OC)N2C(=O)CCl)cc1 [RSL3], the values for the relative cell viability in test [1] and in test [2] were 0.321 and 0.562, respectively.

With `O=C(NC1CCN(CCCCC2(C(=O)NCC(F)(F)F)c3ccccc3-c3ccccc32)CC1)c1ccccc1-c1ccc(C(F)(F)F)cc1` [Lomitapide] + COC(=O)c1ccc([C@H]2c3[nH]c4ccccc4c3C[C@H](C(=O)OC)N2C(=O)CCl)cc1 [RSL3], the relative cell viability in test [1] came out at 0.173; in test [2], 0.391.

Turning to `CCCc1c(-c2ccccc2)[nH]n(-c2ccccn2)c1=O` [APX-115 free base] + COC(=O)c1ccc([C@H]2c3[nH]c4ccccc4c3C[C@H](C(=O)OC)N2C(=O)CCl)cc1 [RSL3], the results for the relative cell viability in test [1] and in test [2] were 0.412 and 0.415, respectively.

Take `C[C@H](CCCC(C)(C)O)[C@H]1CC[C@H]2[C@@H]3CC=C4C[C@@H](O)CC[C@]4(C)[C@H]3CC[C@]12C` [25-Hydroxycholesterol] + COC(=O)c1ccc([C@H]2c3[nH]c4ccccc4c3C[C@H](C(=O)OC)N2C(=O)CCl)cc1 [RSL3]: the relative cell viability in test [1] is 0.572; in test [2] it was 0.649.

For `C=C[C@H]1CN2CC[C@H]1C[C@@H]2[C@@H](O)c1ccnc2ccc(OC)cc12` [Quinidine sulfate] + COC(=O)c1ccc([C@H]2c3[nH]c4ccccc4c3C[C@H](C(=O)OC)N2C(=O)CCl)cc1 [RSL3], the relative cell viability in test [1] is 0.439; in test [2], 0.673.

For the compound `C[C@]12C=CC(=O)N[C@@H]1CC[C@@H]1[C@@H]2CC[C@]2(C)[C@@H](C(=O)Nc3cc(C(F)(F)F)ccc3C(F)(F)F)CC[C@@H]12` [Dutasteride] + COC(=O)c1ccc([C@H]2c3[nH]c4ccccc4c3C[C@H](C(=O)OC)N2C(=O)CCl)cc1 [RSL3], the relative cell viability in test [1] came to 0.53; in test [2], 0.427.

On to `O=c1c(-c2ccc(O)cc2)coc2cc(O)ccc12` [Daidzein] + COC(=O)c1ccc([C@H]2c3[nH]c4ccccc4c3C[C@H](C(=O)OC)N2C(=O)CCl)cc1 [RSL3], for which the relative cell viability was 0.865 in test [1] and 0.608 in test [2].

Take `N=C(N)NC(=N)NCCc1ccccc1` [Phenformin hydrochloride] + COC(=O)c1ccc([C@H]2c3[nH]c4ccccc4c3C[C@H](C(=O)OC)N2C(=O)CCl)cc1 [RSL3]: the figures for the relative cell viability in test [1] and in test [2] were 0.653 and 0.543, respectively.

As for `CCCCC[C@H](O)CC(=O)CCc1ccc(O)c(OC)c1` [6-Gingerol] + COC(=O)c1ccc([C@H]2c3[nH]c4ccccc4c3C[C@H](C(=O)OC)N2C(=O)CCl)cc1 [RSL3], the results for the relative cell viability in test [1] and in test [2] were 0.298 and 0.483, respectively.

As to `C/C=C(\CC[C@@H](C)[C@H]1CC[C@H]2[C@@H]3CC=C4C[C@@H](O)CC[C@]4(C)[C@H]3CC[C@]12C)C(C)C` [Fucosterol] + COC(=O)c1ccc([C@H]2c3[nH]c4ccccc4c3C[C@H](C(=O)OC)N2C(=O)CCl)cc1 [RSL3], the relative cell viability in test [1] is 0.476; in test [2] it was 0.694.

For the compound `CC(C)c1onc(-c2c(Cl)cccc2Cl)c1COc1ccc(/C=C/c2cccc(C(=O)O)c2)c(Cl)c1` + COC(=O)c1ccc([C@H]2c3[nH]c4ccccc4c3C[C@H](C(=O)OC)N2C(=O)CCl)cc1 [RSL3], the relative cell viability came to 0.874 in test [1] and 0.699 in test [2].

As for `Cc1c(C(=O)Nc2ccc(CO)cc2)nnn1Cc1ccc(Cl)c(Cl)c1` + COC(=O)c1ccc([C@H]2c3[nH]c4ccccc4c3C[C@H](C(=O)OC)N2C(=O)CCl)cc1 [RSL3], the figures for the relative cell viability in test [1] and in test [2] were 0.406 and 0.573, respectively.

Regarding `O=C(c1c2ccccc2cc2ccccc12)N1CCC(N2CCC[C@@H](C(=O)N3CCOCC3)C2)CC1` + COC(=O)c1ccc([C@H]2c3[nH]c4ccccc4c3C[C@H](C(=O)OC)N2C(=O)CCl)cc1 [RSL3], the relative cell viability is 0.352 in test [1] and 0.366 in test [2].

The values above are taken from the supplement of paper PMC9492666.
